Active and inactive are the calls of the source. Rule for the calls: active = hit-call score of the fitted dose curve at least 0.9, where 1 is the maximum; inactive = score below 0.9.

Read-out in the assay: ATP-citrate lyase (ACLY), ACLY (gene 47)
Put plainly: LTEA_HepaRG_ACLY: Life Technologies and Expression Analysis (LTEA) Assay for ATP-citrate lyase (ACLY) using HepaRG (AID 2283466). The note with it: mRNA level, 48 h; actives raise or lower the signal. How it is done:
LTEA_HepaRG is a cell based, multiplexed-readout assay that uses HepaRG, a human liver cell line, with measurements taken at 48 hours after chemical dosing on a 96-well plate.LTEA_HepaRG_ACLY is one of 102 assay component(s) measured in the LTEA HepaRG cell culture assay. It is a marker of Steatosis.Data from the assay component LTEA_HepaRG_ACLY was analyzed into 1 endpoint. This assay endpoint, LTEA_HepaRG_ACLY, was analyzed with bidirectional fitting relative to DMSO as the negative control and baseline of activity. Using a type of inducible reporter, measures of mRNA induction for gain or loss-of-signal activity can be used to understand regulation of transcription factor activity. To generalize the intended target to other relatable targets, this assay endpoint is annotated to the lyase intended target family, where the subfamily is steatosis.
A total of 1060 chemcials from the ToxCast library were tested in eight-point concentration-response experiments. Cell culture and cytotoxicity assays were conducted at Thermo Fisher Scientific's Custom Services facility (Madison, WI). A single lot of human HepaRG cells (Thermo Fisher Scientific, Frederick, MD) was used for the cell culture experiments. 96-well format collagen type I coated plates of human HepaRG cells were prepared using established methods. Briefly, cryopreserved HepaRG cells were thawed, plated at a density of approximately 100,000 cells/well in HepaRG Thaw, Plate, and General Purpose media (HPRG770, Thermo Fisher Scientific), and incubated for 48 hours. 0.5% DMSO was selected as vehicle control to balance the requisite need of DMSO in HepaRG cultures to maintain differentiation (for example, baseline metabolism, proportions of hepatocytes vs. cholangiocytes), while enabling further hepatic receptor pathway activation (for example, PXR and CAR) in response to chemical exposure. 48 hours after plating, the culture medium was replaced with HepaRG Serum-Free Incudtion Media. Cells were exposed to each test chemical in duplicate and maintained in CO2 incubators for another 48 hours. Chemical plates were thawed to room temperature and 200x concentrations of treatment groups were prepared. 8-point conentration-reponse curves were made with the highest exposure at 100 uM, followed by half-log dilutions, all in 0.5% DMSO. Each test plate contained variouse controls, induction positive controls (1mM phenobarbital), cytotoxicity positive controls ([…] aflatoxin B1), vehicle controls (0.5% DMSO), and total lysis controls (0.5% DMSO). Cell morphology images were taken using an Essen IncuCyte FLR automated microscope, with six 96-well plates imaged in about 24 minutes. Images were captured and exported and JPEG files. Spent culture media was transfered to black-well plates for the LDH assay, and remaining media was sorted at -80 C for later use. Cells were treated with RLT buffer and frozen until shipped for gene expression analysis. Total RNA was isolated from the cell suspension in 75 uL of Buffer RLT (Qiagen, Germantown, MD 20874) by Quintiles/Expression Analysis (Durham, NC) using a custom isolation procedure. Total RNA from each plate well was transferred to a preamplification plate. Fluidigm's 96.96 Dynamic ArrayTM (Fluidigm, Amsterdam, the Netherlands) technology was used for gene expression analyses by quantitative reverse transcription polymerase chain reaction (qRT-PCR, performed by Quintiles/Expression Analysis, Durham, NC)89. Standard TaqManTM Assays (Applied Biosystems/ThermoFisher Scientific, Foster City, CA) were used to assess the expression of 93 genes selected based on their selectivity and sensitivity to important hepatic receptors known to be modulated by environmental chemicals; importance in human hepatocyte functionality; and hepatotoxicity. […]
Take `CC(=O)OC[C@H]1O[C@@](COC(C)=O)(O[C@H]2O[C@H](COC(C)=O)[C@@H](OC(C)=O)[C@H](OC(C)=O)[C@H]2OC(C)=O)[C@@H](OC(C)=O)[C@@H]1OC(C)=O`: the call was inactive.

Consider `COC(=O)CC(=O)OC`, for which the compound was called inactive.

In the case of `O=C(O)CC(O)C(=O)O` (stereo not given), the outcome was inactive.

Take `CN(C)c1ccc(N=NS(=O)(=O)O)cc1`: the compound was classed as inactive.

`CC[C@H]1CC[C@H](NCc2cc3c(cc2OC)[C@H]2C[C@H]2C(=O)N3C)[C@H](c2ccccc2)N1`: the compound was called inactive.

As for `COCCOc1cc2cc(C(=O)NC3CCN(C(C)C)CC3)n(CC(=O)Nc3ccc(Cl)cn3)c2cn1`, the compound was classed as inactive.

Take `NC(=O)NO`: the call was inactive.

Consider `Cc1ccc(O)cc1`, for which the result was inactive.

`COC(=O)c1c(Cl)c(Cl)c(C(=O)OC)c(Cl)c1Cl`: the result was inactive.

For the compound `Cn1c(=O)c2c(ncn2C)n(C)c1=O`, the outcome was inactive.

As for `O=C(O)c1cc(N=Nc2ccc(S(=O)(=O)Nc3ccccn3)cc2)ccc1O`, the result was inactive.

In the case of `CC[C@H]1OC(=O)[C@H](C)[C@@H](O[C@H]2C[C@@](C)(OC)[C@@H](O)[C@H](C)O2)[C@H](C)[C@@H](O[C@@H]2O[C@H](C)C[C@H](N(C)C)[C@H]2O)[C@](C)(O)C[C@@H](C)C(=O)[C@H](C)[C@@H](O)[C@]1(C)O`, the result was inactive.

As to `CC(C)CCCCCCCOC(=O)CCCCC(=O)OCCCCCCCC(C)C`, the compound was classed as inactive.

As for `CCCC(=O)OCC`, the result was inactive.

In the case of `Fc1ccccc1[C@@H](F)COC1CCC(Nc2ncnc3[nH]ncc23)CC1` (stereo not given in full), the compound was classed as inactive.

For `Clc1nc(Cl)c(Cl)c(Cl)c1Cl`, the call was inactive.

As to `Oc1ccc2c(c1)-c1ccccc1C2`, the outcome was inactive.

Regarding `O=C(OC[C@H]1O[C@@H](OC(=O)c2cc(O)c(O)c(OC(=O)c3cc(O)c(O)c(O)c3)c2)[C@H](OC(=O)c2cc(O)c(O)c(OC(=O)c3cc(O)c(O)c(O)c3)c2)[C@@H](OC(=O)c2cc(O)c(O)c(OC(=O)c3cc(O)c(O)c(O)c3)c2)[C@@H]1OC(=O)c1cc(O)c(O)c(OC(=O)c2cc(O)c(O)c(O)c2)c1)c1cc(O)c(O)c(OC(=O)c2cc(O)c(O)c(O)c2)c1`, the compound was classed as inactive.

As for `O=C1CCC(N2C(=O)c3ccccc3C2=O)C(=O)N1` (stereo not given), the compound was classed as inactive.

As for `CCOCCOCCOCCO`, the result was inactive.

As to `Nc1ccc(Nc2ccccc2)cc1`, the outcome was inactive.

For `CC(O)CN(CCN(CC(C)O)CC(C)O)CC(C)O` (stereo not given), the compound was called inactive.

In the case of `O=C1OC(=O)C2C3C=CC(C3)C12` (stereo not given), the outcome was inactive.

`O=C(NS(=O)(=O)/C=C/c1ccccc1)c1ccc(F)cc1Cl`: the result was inactive.

Regarding `CC1(C)C(=O)N(Br)C(=O)N1Br`, the outcome was inactive.

In the case of `CCOC(=O)COc1ccc2c(c1)CC(NCC(O)c1cccc(Cl)c1)CC2` (stereo not given), the compound was called inactive.

Take `CNCc1ccc(NC(=O)c2c[nH]c3c2C(=O)CCC3)cc1`: the call was inactive.

Turning to `CCCCCCCCO`, the compound was classed as inactive.

Take `O=c1[nH]c2ccc(S(=O)CCN3CCC(Cc4ccc(F)cc4)CC3)cc2o1` (stereo not given): the compound was classed as inactive.

For the compound `CCCCCCCCCCCCCCCO`, the compound was classed as inactive.

Consider `COc1ccc(/C=C/S(=O)(=O)NC(=O)c2ccc(C)cc2Cl)cc1`, for which the call was inactive.

Take `C1=CCCC=CCCC=CCC1`: the call was inactive.

As to `Cc1ccc(C)c(O)c1`, the compound was called inactive.

The AC50 is the concentration at which the activity in the assay is half-maximal. Regarding `Cc1[nH]cnc1C[C@H]1CCc2c(C)c3ccccc3n2C1=O`, the AC50 is 75.6 µM (active).

As to `CC(C)c1cccc(C(C)C)c1N1C(=O)c2ccc(O)cc2C1=O`, the concentration at half-maximal activity (AC50) was 74.8 µM (active).

For the compound `CCn1nc(Cc2ccccc2)cc1C1CCN(C[C@H]2C[C@H](N(C)[C@@H](C(=O)O)C(C)C)C[C@@H]2c2cccc(F)c2)CC1`, the AC50 was 75.7 µM (active).

In the case of `C1N2CN3CN1CN(C2)C3`, the call was inactive.

For `C[C@](N)(Cc1ccc(O)c(O)c1)C(=O)O`, the compound was classed as inactive.

Consider `COc1cccc(-c2ccc(/C=C\CN3CCCCCC3)cc2Cl)c1`, for which the call was inactive.

Consider `CCCCC(CC)COC(=O)c1ccc(C(=O)OCC(CC)CCCC)cc1` (stereo not given), for which the outcome was inactive.

For the origin of these results see PubChem BioAssay (EPA / NIEHS).
